High-throughput results as filed in PubChem.
Shown are actives, neighbours in structure and some others; about 3.4% of the full set was active somewhere.
GPR151 activ = activators of human GPR151, primary screen, cell-based, PathHunter beta-arrestin, luminescence; G-protein coupled receptor 151 (Homo sapiens), Q8TDV0; PathHunter beta-arrestin GPR151 cells; activation, % at 11.2 µM; 650,000 tested, 1% active; in the data active = activation above about 4.9%;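 also: 0% = median of compound wells and 100% = cells with positive control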
MITF inh = MITF inhibitors, primary screen, biochemical, AlphaScreen, human; inhibition, % at 2.6 µM; Microphthalmia-associated transcription factor (Homo sapiens), O75030; AlphaScreen MITF homodimerization, bead proximity signal; 650,000 tested, 0.91% active; in the data active = inhibition above about 50%;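 also: 0% = vehicle wells with protein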
FBW7 activator = FBW7 E3 ligase activators, primary screen, biochemical, AlphaScreen, human; F-box/WD repeat-containing protein 7 (Homo sapiens), Q969H0; AlphaScreen FBW7–phospho-cyclin E peptide binding, activator screen; normalized activity (activation), % at 26.1 µM; 650,000 tested, 0.13% active; in the data active = normalized activity above about 1.9%;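 also: purified mutant Fbw7 with reduced substrate affinity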
TEAD-YAP inh = TEAD-YAP interaction inhibition, primary screen, TEAD-YAP interaction inhibitor project, luminescence, HEK-TIYL cells; TEAD-Gal4/YAP UAS-luciferase luminescence; inhibition, % at 9.12 µM; 640,000 tested, 1.4% active; AID 1259422, 2018; in the data active = inhibition above about 32%;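 also: 0% = median of test compound wells and 100% = reference inhibitor wells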
GPR151 conf act = GPR151 activators, triplicate retest, confirmation, cell-based, PathHunter beta-arrestin, luminescence | shares compounds with GPR151 activ | GPR151 PathHunter beta-arrestin cells, 90 min; % of EA-reagent control over plate median | activation, % at 11.2 µM | 6,700 tested, under 10 active | AID 1508609, 2020;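 active = mean percent activation across replicates above the confirmation screen cutoff of 4.91%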
GPR119 ag = GPR119 activators in beta-arrestin cells, counter-screen for GPR151 activator project, cell-based, PathHunter beta-arrestin, luminescence, triplicate | shares compounds with GPR151 activ | 90 min; 0 = compound-well median, 100 = enzyme-acceptor control | activation, % at 11.2 µM | 6,700 tested, 0.3% active;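 active = mean percent activation in the counterscreen above 29.09%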;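 also: counterscreen on off-target GPR119 to flag nonselective hits from the GPR151 activator screen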
Target sequence (Q8TDV5 whole entry, looked up): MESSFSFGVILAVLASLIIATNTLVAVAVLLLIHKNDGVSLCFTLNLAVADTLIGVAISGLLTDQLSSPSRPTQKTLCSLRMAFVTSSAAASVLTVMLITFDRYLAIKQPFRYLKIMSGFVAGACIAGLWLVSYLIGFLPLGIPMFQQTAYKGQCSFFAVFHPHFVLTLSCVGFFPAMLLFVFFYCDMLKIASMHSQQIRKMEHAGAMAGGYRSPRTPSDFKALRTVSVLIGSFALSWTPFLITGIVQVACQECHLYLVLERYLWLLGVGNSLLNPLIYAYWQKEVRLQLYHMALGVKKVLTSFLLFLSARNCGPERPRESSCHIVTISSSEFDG
Starred values were filed as active, the others as inactive; · = no result given.

SMILES | GPR151 activ | MITF inh | FBW7 activator | TEAD-YAP inh | GPR151 conf act | GPR119 ag
Cc1oc(C)c(S(=O)(=O)NC(C)C)c1C(=O)NCc1ccco1 | 7.1* | -2 | 0 | 2 | 2 | 1
COc1ccc(Nc2nc(Cl)nc(OCC(F)(F)F)n2)cc1 | 0 | 2 | 0 | 10 | · | ·
COc1cc(Br)c(CN(C)CCN(C)C)cc1OC | 1 | -16 | 0 | -3 | · | ·
O=C(O)C1CCC(N2C(=O)c3cccc([N+](=O)[O-])c3C2=O)CC1 (centres undefined) | 5.2* | -5 | 0 | 4 | -1 | -1
COc1ccccc1N1C(=O)/C(=C2/C(=O)N(C(C)=O)c3ccccc32)SC1=S | 6.5* | 23 | 0 | -5 | -2 | -9
O=C(CSc1ccccn1)N/N=C/c1cccc(F)c1 | 1 | 6 | 0 | 5 | · | ·
O=C(Nn1c(-c2ccc(F)cc2)nc2ccccc2c1=O)c1ccc(Br)cc1 | 0 | -14 | 0 | 3 | · | ·
O=C(Nc1c2c(nn1-c1ccc([N+](=O)[O-])cc1)CSC2)c1ccc(Br)o1 | 5.2* | 8 | 0 | 14 | -1 | -4
CC1CCN(C(=O)Nc2ccc(Cl)cc2)CC1 | 0 | 19 | 0 | -50 | · | ·
Cc1cnc(N2CCC(N3CCOCC3)CC2)nc1NCc1cccc(C(F)(F)F)c1 | 3 | -3 | 0 | 9 | · | ·
C[C@@H](O)CCC[C@H](O)/C=C/C1=C(C/C=C\CCCC(=O)O)C(=O)CC1 | -1 | 0 | · | · | · | ·
Cc1cccc(C(=O)N/N=C/c2ccccc2F)c1 | 0 | -9 | 0 | -9 | · | ·
COc1cc(NC(=O)NCc2cccs2)c2ncccc2c1 | 5.6* | -1 | -1 | 8 | 0 | -4
CSc1cccc(NC(=O)N2CCC(CO)(CCc3ccccc3)CC2)c1 | 3 | -3 | 0 | -8 | · | ·
COc1nc(NCCO)nc(-c2c(C)nn(C)c2C)n1 | 14* | 2 | 0 | 8 | -1 | -9
Cc1cccn2c(=O)c(/C=C(\C#N)C(=O)N3CCCCC3)c(Oc3ccc(F)cc3)nc12 | 5.7* | -16 | 0 | 11 | 0 | -11
COCCNCCCOc1c(C)cccc1C(C)(C)C | 0 | 19 | 0 | 5 | · | ·
O=S(=O)(c1ccccc1)N1CCN(Cc2ccccc2)CC1 | 0 | 12 | 0 | 3 | · | ·
CCOc1ccc(NC(=O)c2ccccc2)c(NC(=O)c2ccccc2Br)c1 | -1 | -3 | 0 | -8 | · | ·
C=CCn1c(SCc2ccccc2)nc2ccccc2c1=O | 0 | 1 | 0 | 0 | · | ·
Cc1cc(SCc2ccccc2Cl)nc(=O)[nH]1 | 7.6* | -9 | 0 | -14 | 0 | 5
O=C(OCc1nc2ccccc2s1)c1ccccc1 | 6.7* | -14 | 0 | -1 | 0 | -8
COc1ccc(-n2nc3c(c2NC(=O)c2cccc(OC)c2)CSC3)cc1 | 6.1* | 0 | 0 | 12 | 0 | 6
COc1ccc(Br)cc1CN1CCCC(C(N)=O)C1 (centres undefined) | 1 | -3 | 0 | 3 | · | ·
CC(C)C1OC(COc2ccccc2)CN1Cc1ccco1 (centres undefined) | 2 | -3 | 0 | 14 | · | ·
CCc1nc2ccccc2c(NC(=O)CN2CCC(C)CC2)c1C | 5.3* | 44 | 0 | -2 | 0 | -3
O=C(Nc1cc(Cl)ccc1Cl)/C(=C/c1cccc([N+](=O)[O-])c1)NC(=O)C1CCCCC1 | 1 | -3 | 0 | -4 | · | ·
CCCCC(=O)N/N=C(\C)CC(=O)Nc1cccc(I)c1 | 1 | 1 | 0 | -9 | · | ·
